HP1b binding inh: HTS for Inhibitors of HP1-beta Chromodomain Interactions with Methylated Histone Tails; Chromobox protein homolog 1 (Homo sapiens), P83916; 390,000 compounds, 0.56% hits; Potency, µM (series often up to 114 µM), without a hit: at the top dose activity change, negative = inhibition, most hits filed as inhibitors; AlphaScreen HP1-beta / biotin-H3K9me3 peptide binding; further: potency means the concentration at half of the fitted maximal effect; nearly all actives have a fitted effect of over 70% in size
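AlphaScreen: HP1-beta (50 nM) preformed 30 min with biotin-H3(1-18)K9me3 peptide (50 nM) in PBS pH 7.4, 0.01% Tween-20. Compound added for 30 min at RT, then streptavidin donor/nickel chelate acceptor beads (10 ug/mL) for 30 min.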
PLK1 PBD block: qHTS for Inhibitors of PLK1-PDB (polo-like kinase 1 - polo-box domain): Primary Screen; Serine/threonine-protein kinase PLK1 (Homo sapiens), P53350; Plk1 PBD binding of FITC phosphopeptide, fluorescence polarization; Potency, µM, for the others: max response, negative = inhibition, actives largely listed as inhibitors; 360,000 compounds, 2.8% hits; AID 720504, 2013; further: potency means the concentration at half of the fitted maximal effect; series mostly up to about 57 µM; on the % scale 0 is the no-effect control and ±100 the full control effect; nearly all actives have a fitted effect of over 65% in size
G9a inh: qHTS Assay for Inhibitors of Histone Lysine Methyltransferase G9a; G9a H3K9 monomethylation, AlphaScreen, 2 h; Potency, µM (doses to about 102 µM), inactives show at the top dose activity, negative = inhibition, usual class: inhibitors; AID 504332, 2011; 350,000 compounds, 8.8% hits; further: potency means the concentration at half of the fitted maximal effect; on the % scale 0 is the no-effect control and ±100 the full control effect; nearly all actives have a fitted effect of over 75% in size
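Chemiluminescent proximity detection of H3K9 monomethylation, read after 10 min bead incubation in the dark. Reaction: 20 nM G9a, 500 nM biotin-H3K9 peptide, 20 uM SAM cofactor, 2 h, room temperature, following 15 min enzyme-compound preincubation.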
JMJD2A Tudor: qHTS Assay for Inhibitors of JMJD2A-Tudor Domain; Potency, µM (series often up to 114 µM), for the others: top-dose activity change, negative = inhibition, actives largely listed as inhibitors; AlphaScreen JMJD2A-Tudor / H3K4me3 peptide binding; AID 504339, 2011; 390,000 compounds, 4.4% hits; Lysine-specific demethylase 4A (Homo sapiens), O75164; further: potency means the concentration at half of the fitted maximal effect; on the % scale 0 is the no-effect control and ±100 the full control effect; nearly all actives have a fitted effect of over 50% in size
Target sequence (O75164 whole entry, looked up, the tested form may be a part): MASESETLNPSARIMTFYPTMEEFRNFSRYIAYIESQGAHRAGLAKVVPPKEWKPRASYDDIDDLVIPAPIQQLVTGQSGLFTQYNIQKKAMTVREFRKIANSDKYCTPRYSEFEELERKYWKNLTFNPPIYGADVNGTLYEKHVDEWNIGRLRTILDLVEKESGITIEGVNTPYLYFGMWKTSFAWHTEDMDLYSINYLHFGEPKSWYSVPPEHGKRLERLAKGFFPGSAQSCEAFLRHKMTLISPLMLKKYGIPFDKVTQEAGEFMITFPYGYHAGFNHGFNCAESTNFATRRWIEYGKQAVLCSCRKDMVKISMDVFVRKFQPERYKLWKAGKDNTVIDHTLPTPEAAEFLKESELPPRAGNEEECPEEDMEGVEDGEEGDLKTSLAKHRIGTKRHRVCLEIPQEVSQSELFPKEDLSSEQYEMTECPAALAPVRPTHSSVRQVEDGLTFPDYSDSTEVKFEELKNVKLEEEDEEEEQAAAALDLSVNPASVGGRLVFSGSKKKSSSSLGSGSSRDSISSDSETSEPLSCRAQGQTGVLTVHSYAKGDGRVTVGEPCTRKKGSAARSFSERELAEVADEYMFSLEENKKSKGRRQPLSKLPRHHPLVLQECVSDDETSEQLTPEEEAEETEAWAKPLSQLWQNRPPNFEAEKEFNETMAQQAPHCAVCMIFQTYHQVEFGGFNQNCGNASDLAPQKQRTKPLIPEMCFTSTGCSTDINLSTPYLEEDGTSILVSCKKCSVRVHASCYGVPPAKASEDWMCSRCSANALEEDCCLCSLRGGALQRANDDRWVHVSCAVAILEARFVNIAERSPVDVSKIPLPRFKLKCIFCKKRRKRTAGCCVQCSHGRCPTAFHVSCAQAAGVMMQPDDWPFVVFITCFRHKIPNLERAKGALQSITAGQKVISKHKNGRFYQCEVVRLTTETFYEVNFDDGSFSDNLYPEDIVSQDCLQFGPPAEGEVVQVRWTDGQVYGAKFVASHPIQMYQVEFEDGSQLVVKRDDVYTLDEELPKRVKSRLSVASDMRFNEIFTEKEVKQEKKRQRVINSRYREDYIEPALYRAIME
BAZ2B inh: qHTS Assay for Inhibitors of BAZ2B; 360,000 compounds, 4.4% hits; AlphaScreen BAZ2B-H3K14Ac peptide displacement; Potency, µM (top dose mostly 114 µM), without a hit: at the highest dose activity change, negative = inhibition, usual class: inhibitors; further: potency means the concentration at half of the fitted maximal effect; on the % scale 0 is the no-effect control and ±100 the full control effect; nearly all actives have a fitted effect of over 60% in size
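AlphaScreen luminescence quantifies BAZ2B engagement of H3K14Ac peptide; the protein and biotinylated peptide are both at 50 nM final, buffer PBS pH 7.4 with 0.01% Tween-20, all steps at room temperature.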
PI5P4K alpha inh: qHTS for Inhibitors of phosphatidylinositol 5-phosphate 4-kinase (PI5P4K) | max response, % | AID 652105, 2013 | Phosphatidylinositol 5-phosphate 4-kinase type-2 alpha (Homo sapiens), P48426 | 330,000 compounds, 1.2% hits | PI5P4Kalpha enzyme, ADP-Glo luminescence, 60 min; hits give low values; active means max response of -50% or lower; inconclusive means between -30% and -50%; inactive means -30% or higher; further: value at the top dose of about 77 µM; on the % scale 0 is the no-effect control and ±100 the full control effect
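ADP-Glo luminescence end-point read after a 60 min room-temperature kinase reaction of PI5P4Kalpha plus substrate, initiated with ATP at 5 microM final. Buffer: 0.038 M HEPES pH 7.4, EGTA, 0.1% CHAPS, 5% DMSO.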
The depositor's hits bear a star; u = inconclusive; x = no result shown; [ ] = dose if it differs, or a comment. A selection: hits, their analogues and other compounds. The true share with any hit is near 12%. Unless noted, the call rests on the fitted dose curve; in most records, active means well fitted curve in the direction sought with a large enough effect; inconclusive means small, poorly fitted or top-dose-only effect, or another doubt; inactive means no such curve, though single readings can be large; an effect the other way counts as inactive or inconclusive.

SMILES	HP1b binding inh	PLK1 PBD block	G9a inh	JMJD2A Tudor	BAZ2B inh	PI5P4K alpha inh
CCOC(=O)c1c(C)n(-c2ccccc2)c2ccc(OC(=O)COc3ccc(Cl)cc3)cc12	45.8%	x	-40.8%[59 µM]	-14.1%	4.6%	x
COC(=O)c1ccc(N2CCN(CC(=O)c3ccc(-c4ccccc4)cc3)CC2)c([N+](=O)[O-])c1	11.7%	-26.7%	44.7µM*	-27.4%	-36.3%[57.1 µM]	-14.8
COc1ccccc1N1CCN(C(=O)CN2C(=O)COc3ccc(S(=O)(=O)N4CCOCC4)cc32)CC1	26.3%	x	-30.7%[59 µM]	-10.6%	-6.1%	x
COc1ccccc1CNS(=O)(=O)c1cc(C(=O)Nc2cccc(C(F)(F)F)c2)ccc1F	19.1%	x	9.5%[59 µM]	-15.0%	4.0%	x
O=C(CSc1nnc(CNC(=O)c2cccc(C(F)(F)F)c2)o1)NC1CCCCC1	7.2%	5.2%	-26.2%	-15.5%	-7.8%	3.4
Cc1ccc2nc(NC(=O)c3ccc(N4C(=O)CCC4=O)cc3)sc2c1	32.4%	-22.7%	11.2µM*	-25.2%	u	-54.3*
Cc1nc(C)c(-c2csc(Nc3ncccc3C)n2)s1	40.7%	-3.8%	x	-21.3%	1.9%	0.0
CCOc1ccc(N2C(=O)C(Cl)=C(N3CCOCC3)C2=O)cc1	25.2%	-20.1%	50.1µM*	-26.9%	-29.4%	1.4
Cn1c(-c2ccccc2)n[nH]c1=S	22.9%	-4.1%	x	22.4µM*	-2.9%	3.7
Cc1ccc(-n2cc(CN3CCN(C(=O)c4ncn[nH]4)CC3)c(-c3ccc(F)cc3)n2)cc1	10.2%[57 µM]	0.8%	x	-15.1%	-10.6%	-1.2
O=S(=O)(c1ccc(Cl)cc1)c1cc(O)ccc1O	u	-12.3%	44.7µM*	-24.0%	-24.8%	-2.3
CCN(CC)S(=O)(=O)c1ccc(NN=C2CCN(C(C)C)CC2)c([N+](=O)[O-])c1	-27.9%	-0.6%	44.7µM*	u	u	4.2
O=C(O)CSc1ncnc2sc3c(c12)CCCC3	7.3%	-14.9%	x	-12.4%	5.1%	-58.4*
CCOC(=O)CNC(=O)Cn1nc(N2CCN(c3ccccc3)CC2)ccc1=O	25.8%	x	7.0%[59 µM]	-11.0%	-2.5%	x
S=c1[nH]nc(COc2ccccc2)n1/N=C/C=C/c1ccco1	u	u	x	20µM*	44.7µM*	-52.2*
CC(C)(C)c1ccc(C(=O)NNC(=S)NCc2ccco2)cc1	17.9%	-15.3%	u	-21.6%	-19.3%	-1.5
Fc1ccccc1-n1ncc2c1ncn1nc(COc3ccc(Cl)cc3)nc21	26.5%	x	10.3%[59 µM]	-5.2%	0.4%	x
CCn1nc(CC(C)C)cc1C(=O)N1CCCC(Nc2ccc(OC)cc2)C1 (configuration not stated)	-4.2%	26.7µM*	u	u	-38.7%[57.1 µM]	-7.2
CCn1c(C)cc(=S)c2ccccc21	20.4%	-7.6%	3.16µM*	-26.0%[57.1 µM]	-30.9%	4.4
Nc1ccc2nc(CCCCc3nc4ccccc4[nH]3)[nH]c2c1	2.4%	1.9%	35.5µM*	u	u	-2.3
COc1cccc(CCn2c(N)cc(=O)[nH]c2=S)c1OC	46.4%	x	x	0.7%	x	x
CC(C)CC(=O)Nc1ccc(C(=O)NNC(=S)NC(=O)C2CCCCC2)cc1	18.5%	-5.5%	u	89.1µM*	9.6%	x
O=C(CSC1=Nc2ccccc2C2=NC(Cc3c[nH]c4ccccc34)C(=O)N12)NC1CCCCC1 (configuration not stated)	1.6%	-10.8%	50.1µM*	-13.4%	-8.0%	x
CCOC(=O)C1=C(COC(=O)c2c(OC)cccc2OC)NC(=O)NC1C (configuration not stated)	24.4%	-2.1%	9.5%[59 µM]	-8.2%	19.4%	2.5
CCc1ccc(/C=C2\SC(=S)N(CCC(=O)NCCCN3CCOCC3)C2=O)cc1	-7.7%	-1.9%	x	u	35.5µM*	0.8
SMILES	HP1b binding inh	PLK1 PBD block	G9a inh	JMJD2A Tudor	BAZ2B inh	PI5P4K alpha inh
CCCN1CCCc2cc(CN)ccc21	u	18.9µM*	8.91µM*	3.98µM*	44.7µM*	x
COc1ccc(-c2nc3cnc(Oc4cccc(Cl)c4)nc3n(CCC#N)c2=O)cc1	x	x	2.2%[0.501 µM]	x	x	x
O=C(O)c1ccc(N2CCc3ccccc32)c([N+](=O)[O-])c1	-3.7%	-4.0%	u	-30.1%	u	-79.0*
CCCCCNC(=O)C(c1cccc2ccccc12)n1c(=O)c(-c2ccco2)nc2ccccc21 (configuration not stated)	x	u	x	x	x	-56.6*
CCN1CCN(c2cc(C)c3cc(NC(=S)N4CCCC(C)C4)ccc3n2)CC1 (configuration not stated)	-22.2%	-6.4%	44.7µM*	u	-28.5%	-6.4
Cc1noc(C)c1C(=O)Nc1cc(S(=O)(=O)N2CCCCC2)ccc1N(C)C	12.4%	0.9%	39.8µM*	-19.3%	9.7%	-7.1
CCOc1ccccc1-c1nnc(SCC(=O)NC2(C#N)CCCC2)o1	35.9%	-8.8%	17.9%[2.33 µM]	3.4%	11.1%	0.7
COc1ccc(NCc2cccn2-c2nnc(N3CCOCC3)s2)c(OC)c1	21.5%	x	u	-22.0%	-2.6%[57.1 µM]	x
CCOc1ccc(NC(=O)c2ccc3c(SCC(=O)O)c4c(nc3c2)CCCC4)cc1	19.7%	-0.4%	-9.2%	-8.7%	-20.8%	-9.5
COc1ccccc1CN1CCCC(CN(CCN(C)C)C(=O)c2ccc(C)cc2)C1 (configuration not stated)	26.4%	-11.6%	34.8%	-25.5%	-24.0%	3.5
O=C(c1ccc(Cl)c(Cl)c1)N1CCC(=O)N([C@H](COCc2ccccc2)Cc2ccccc2)CC1	x	-1.2%	x	x	x	5.9
Nc1[nH]c2cc([N+](=O)[O-])ccc2c1-c1ccccn1	u	12.6%	44.7µM*	u	28.2µM*	-6.8
CCNC(=S)NNC(=O)c1cc(-c2cccnc2)nc2ccccc12	22.9%	-21.0%	44.7µM*	-20.4%	5.4%	5.7
